Results as given in ChEMBL document CHEMBL4513216, “Probing the Open Global Health Chemical Diversity Library for Multistage-Active Starting Points for Next-Generation Antimalarials” (ACS Infect Dis, 2020).
The campaign covered roughly 69,000 compounds. About 8,600 (12%) showed an effect of 50% or more. The sample as a whole holds a higher share of strong results than the screen did.

Test system: Plasmodium berghei
Experiment: Screen against P. berghei liver stage (PbLuc), transformed with Luciferase, at 10uM
Type: functional, HepG2
Conditions: tested at 10 uM

Compound	INHIBITION [%]
COCC1CN(Cc2ccc(C)o2)Cc2nnn(C)c21 (stereo not given)	-102
O=C(c1cnc2c(cnn2C2CCCC2)c1)N1CCN(CCO)CC1	24
CN(C)C(=O)[C@@]12CCO[C@@H]1CCN(Cc1ccc3c(c1)OCO3)C2	76.2
Cc1ccc(C(C)(C)CNC(=O)NC(C)Cn2cncn2)cc1 (stereo not given)	61.1
CCN(C(=O)CCCOC)C(c1ccc(Cl)cc1)c1ccccn1 (stereo not given)	31
CO[C@H]1CC[C@H]2[C@H]1OCCN2Cc1ccc(F)cc1	-40.9
CCN1C[C@@H]2C[C@H](C(=O)NCc3cccnc3)[C@H](C1)O2	50
CNC(=O)c1nc(CC(=O)Nc2cccc(C(F)(F)F)c2)no1	-2.61
CCCc1noc(CN2CCOCC2C)n1 (stereo not given)	65.6
CCc1nc(CCn2ccnc2-c2nccn2C)no1	65.6
OC1CCN(C2CCN(c3ccc(Cn4ccnc4)cn3)CC2)CC1	24.4
CN(C)C(=O)CN1CCC(c2cccc(Cc3ccc(F)cc3)n2)CC1	24.4
COCC(=O)Nc1cc(S(=O)(=O)C(F)(F)F)ccc1OC	33.7
Cc1cc2n(n1)CC(CNC1CCN(Cc3ccccc3C)CC1)CN2 (stereo not given)	16.6
CC1CCN(CCCNC(=O)Nc2cc3c(cc2Br)OCCO3)CC1	63.3
CN1C(=O)[C@@H]2CC[C@H]1CN(C(=O)Nc1cccc3ccccc13)C2	-42.1
Cc1nc(C)n(C2CCCN(C(=O)CCCc3ccccn3)C2)n1 (stereo not given)	-11.9
Cc1cc(CN(C)CCC(O)c2ccccc2)no1 (stereo not given)	30.3
O=C(c1ccncc1F)N1CCc2ncnc(-c3ccncc3)c2CC1	-7.39
CC(=O)N[C@@H]1CN(Cc2ccco2)C[C@H]1c1ccc(C)o1	32.8
CCN(Cc1cnn(C)c1)C[C@H]1CC[C@@H](Cc2ccc(CO)cc2)O1	-5.78
c1cncc(CO[C@H]2CO[C@@]3(CCN(Cc4ccoc4)C3)C2)c1	-0.79
Fc1cccc(CN2CCC3(CCCN3c3ncccn3)CC2)c1	42.4
CCC(CO)N(Cc1ccc(C(=O)O)cc1)Cc1ccsc1 (stereo not given)	15
CCCN1C[C@@H]2CC[C@H]1CN(Cc1cccc(-n3cccn3)c1)C2	48.2
COCC1CC2(CCN(c3cccc(C)n3)CC2)CN1C(C)C (stereo not given)	29.4
COc1cc(OC)c(C2SCC(=O)Nc3n[nH]cc32)cc1OC (stereo not given)	26.8

Compound	INHIBITION [%]
CCC(C(=O)NCC1=CCCN(C)C1)c1ccccc1 (stereo not given)	0.348
CC(=O)Nc1cccc(Cn2nc(C)nc2C)c1	39.7
COC(=O)CCn1ccc(=O)c2cc(F)ccc21	6.34
Cc1ccc(CN2CCN(C3CSCCSC3)CC2CCO)o1 (stereo not given)	50.9
Cc1cc(NC(=O)c2ccc(F)cc2Br)n(C)n1	-18.5
Cc1noc([C@@]23CCO[C@@H]2CCN(Cc2scnc2C)C3)n1	18.6
CSCC(=O)N1CCc2nc(C)nc(NCc3ccccc3)c2CC1	37.3
O=C(c1cscn1)N1CC[C@H]2C[C@H](c3nnc(C4CC4)o3)O[C@@H]2C1	30.3
O=C(C1SCCc2sccc21)N1CCC(O)CC1 (stereo not given)	20.1
Cc1ccc2nc(CNCCCN3CCCC3)cc(O)c2c1	41.5
Cn1ccnc1CN1CCC2(CC1)CCN(Cc1ccoc1)C2	-37.4
COCCCN(Cc1ccc(F)cc1Cl)C1CCS(=O)(=O)C1 (stereo not given)	34.9
CCOCCC(=O)Nc1cc(C(N)=O)ccc1N1CCCC(C)C1 (stereo not given)	73
Clc1cncc(N2CCCC2c2nnc3n2CCCCC3)n1 (stereo not given)	-22.4
COc1ccccc1-c1nc(C(=O)N2CCOCC2)n2ccncc12	32.5
Cn1cc(C(=O)N2CCCC(c3cc(O)n(C)n3)C2)cn1 (stereo not given)	19.6
O=C(CSC1=NS(=O)(=O)c2cc(Cl)ccc2N1)c1ccccc1	11.8
CC(C#N)CSc1ccccc1NCC(=O)NCc1ccccc1 (stereo not given)	14.2
CC(=O)N(C)C1CCC2(CC1)CNC(=O)c1cc(C)ccc1O2 (stereo not given)	-20.2
CN1C[C@@H](c2cccc(F)c2)[C@H]2[C@H]1CCCCCN2C(=O)C1CC1	12.2535
CNC(=O)c1cccc(CNC(C)c2ccc(F)cc2N(C)C)c1 (stereo not given)	66.8
CC(C)c1nc(CN2CCCN(c3nccs3)CC2)no1	25.4
CCCS(=O)(=O)N1C[C@H]2CC[C@@H](C1)N(Cc1cscn1)C2=O	53.3
Cc1noc(C)c1CN1CCO[C@H]2CN(Cc3cncn3C)C[C@H]21	18.5
Cc1noc([C@H]2C[C@H]3OCC[C@H]3N(Cc3scnc3C)C2)n1	0.777
COCC(=O)N1CCC2(CCN(Cc3ccc(C)cc3)CC2)CC1	10.5
Cc1csc(C2CCCN(C(=O)c3c[nH]c(C)n3)C2)n1 (stereo not given)	24

Compound	INHIBITION [%]
COCC(=O)N1CCOC(c2cccc(-c3cncnc3)n2)C1 (stereo not given)	38.2
CC(C)N(C)Cc1cncc2c1CCN(C(=O)c1cccc(C#N)c1)C2	12.7
CCOCC(O)CN1CCN(C(=O)C2CCC2)CC1 (stereo not given)	-14.6
Cc1nn(C)c2c(=O)n(Cc3ccccc3)nnc12	28.89
CCN1CCOCC2(CCCN(C(=O)c3cnccn3)C2)C1 (stereo not given)	-8.51
Cc1cccc2c1nc1n2[C@@H](CNC(=O)NC(C)C)COC1	11.6
CN(C)S(=O)(=O)N1CC[C@]2(C[C@@H](Oc3cccnc3)CO2)C1	21.8
Cc1ccc(-c2noc(CN3CCc4cncnc4C3)n2)cc1	38.6
Cc1ccc(CN2CCc3c(nnn3C)C2COCc2ccccc2)s1 (stereo not given)	59.3
O=C(CC1CN(Cc2ccccc2)CCO1)Nc1ccsc1 (stereo not given)	31.3
O=C(c1cccs1)N1CCCC2(COCCN(c3cccnc3)C2)C1 (stereo not given)	67.2
CC(=O)Nc1cc(CCC2CCN(C(=O)c3ccccn3)CC2)ccn1	10.35
CC(C)c1noc(C2CCCN2S(=O)(=O)N2CCCCCC2)n1 (stereo not given)	-31.7
Cc1nc(CCN)cc(N2CCCN(C(=O)c3ccco3)CC2)n1	50.3
O=C(COCC(=O)N1CCCCCC1)NCc1cccc(Br)c1	14.1
O=C(C1CC=CC1)N1CCC2(CCN(Cc3cccc(F)c3)CC2)C1	59.8
Cc1cc2n(n1)CC(CNC1CCN(c3ccccn3)CC1)CN2 (stereo not given)	31.4
Cc1nn(C)c(N2CCOCC2)c1CNC(C)c1ccccn1 (stereo not given)	36.2
CC(=O)c1cn(CCC(=O)NCCCC(=O)O)c2ccccc12	-10.2
COCCNC(=O)[C@@H]1CN(Cc2sccc2C)C[C@H]2OCC[C@H]21	16.8
O=C(NC1CCC1)[C@@H]1C[C@@H]2CCN(Cc3ccncc3)C[C@H]2O1	32.7
CCN(C1CCN(Cc2ncc(C(C)(C)C)o2)CC1)S(C)(=O)=O	50.8
C[C@@H]1CN(CC(C)(C)N2CCCCC2)CC[C@@]1(O)C1CC1	71.3
Cc1ccccc1C(=O)NCc1ccc(N2CCNC(=O)C2)cc1	15.1
O=S1(=O)NC(C2CCN(Cc3ccncc3)CC2)Nc2ccccc21 (stereo not given)	1.5
CCCc1nc(N2CCCN(c3ccncc3)CC2)c2cnn(C)c2n1	39.1
Cc1cc(-c2cnc(N3CCNC(=O)C3)nc2-c2sccc2C)on1	0.301

Compound	INHIBITION [%]
Clc1ccc(C2NCCc3cc4c(cc32)OCCO4)cc1 (stereo not given)	45.6
CCc1csc(NC(=O)Nc2c(C)n[nH]c2C)n1	-1.79
Cc1ccc(CN(CCCn2ccnc2)Cc2cnc(N(C)C)nc2)s1	-16.5
CCCS(=O)(=O)CCSc1cccc(C#N)c1	51.4
O=C(c1cccs1)N1CCC2(CC1)CCN(S(=O)(=O)C1CC1)CC2	45.7
COc1cc(CNCCn2cccn2)c2c(c1)CC(C)O2 (stereo not given)	75.2
COCCn1cc2c(n1)C(CNC(=O)c1cc(C)[nH]c1C)OCC2 (stereo not given)	23.6
CN1CCCN(C(=O)c2cc(-c3cc[nH]n3)n3ccccc23)CC1	47.5
Cc1cnn(CC2CCCCN2Cc2nccn2CC(F)(F)F)c1 (stereo not given)	-61.4
Cc1csc2c(C3CCN(C(=O)Cn4cncn4)CC3)nc(C)n12	32.3
CCc1noc(CN(C)Cc2cc3ccc(Cl)cc3[nH]c2=O)n1	-4.37
COc1cc(N2CC[C@H](O)[C@@H]2Cc2ccccc2)ncn1	75.4
CCN(C1CCN(C(=O)c2cccc(Cl)c2)CC1)S(C)(=O)=O	50
Cc1cc2[nH]c(=O)c(=O)[nH]c2cc1S(=O)(=O)NC1CCCCC1	-27.7
Cn1cc(CN2CCc3c(nnn3C)C2COCc2ccccc2)cn1 (stereo not given)	-90.3
COc1cccc(CC(=O)N2CCC(NCc3c[nH]nc3C)CC2)c1	-17.35
CC1CN(C(=O)Nc2cccc(CN3CCOC3=O)c2)CCO1 (stereo not given)	-43.9
Cc1ccc(C(CNCc2cccc3c2OCO3)N2CCOCC2)o1 (stereo not given)	29.4
Cc1ccc(N(C)[C@@H]2CC[C@@H]3CN(C(=O)Cc4cccs4)C[C@@H]32)nn1	-3.02
CN(Cc1ccco1)C[C@H]1OC[C@@H]2CCN(Cc3ccccn3)C[C@@H]21	-14.7
CCN1CC(C(=O)NCCn2cccc2)CCC1=O (stereo not given)	44.8
CN(C)C(=O)CN1CCC2(CCN(S(=O)(=O)C3CC3)CC2)C1=O	32.1
O=C(N[C@H]1CN[C@H]2CCCO[C@H]21)c1cscn1	1.81
O=C([C@H]1CC[C@@H]2[C@@H](CCN2Cc2ccc(F)cc2)O1)N1CCCO1	-11.6
